Our source for the Potency and outcome values is PubChem BioAssay AID2494 (National Center for Advancing Translational Sciences (NCATS), 2010).

Calls of active or inactive are those of the source.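 The calls were made as follows: active = compounds that inhibit caspase-1 with a complete, partial or top-dose-only concentration response; inactive = the rest.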

This experiment addresses Caspase-1 (Homo sapiens) (UniProt P29466). Kind of experiment: Confirmation Assay for Allosteric/Competitive Inhibitors of Caspase-1. As to conditions: Caspase-1 enzyme, fluorogenic peptide substrate, kinetic rate. An excerpt: NIH Molecular Libraries Screening Centers Network [MLSCN] NIH Chemical Genomics Center [NCGC] MLSCN Grant: 1 X01 MH078950-01 PI Name: Dr. James Wells, Dr. Enrique Perez-Paya, Dr.Janice Williams, Dr. Dennis Wolan, a person NCGC Assay Overview: The caspases (Cysteine Aspartyl Protease) comprise a related family of 14 dimeric proteases that are critical mediators of apoptosis (programmed cell death) and inflammation. The caspases represent an important class of drug targets for stroke, ischemia, cancer and inflammatory diseases. […] One goal of this project was to identify compounds that act as allosteric inhibitors via stabilizing the procaspase form of the enzyme. Previous work in Well's laboratory has shown that such allosteric inhibitors can be identified and these act by binding at the dimer interface of enzyme (Hardy, Lam et al., 2004). The biochemical assay was configured using purified caspase 1 at a high enzyme concentration to promote formation of the homodimers and thus facilitate the identification of allosteric inhibitors. The overall goal was to identify reversible inhibitors with better drug-like properties than the currently available set of aspartyl-containing peptidomimetics that covalently bind the active site. Caspase 1 was assayed using the profluorescent substrate […]. After initiation of the assay with substrate the plates were rapidly read using an automated robotic system (Kalypsys, Inc.) to maintain consistent timing. A kinetic mode of detection was used where the initial rate was collected (estimated final product formation was ~10%). Compounds were screened as a concentration-titration series that ranged from 57 uM to 0.7 nM. Below is the protocol used for caspase 1.
Caspase-1 was dispensed ([…]) into a 1536-well black solid-bottom microplate (Greiner Bio-One, Monroe, USA) using a Bio-RAPTR (Beckman Coulter, Fullerton, USA) nanoliter dispenser for automated addition of reagents, to give a final enzyme concentration of 2 nM. Assay buffer was 50 mM HEPES, pH7.4, containing 1M sodium citrate, 100 mM NaCl, 0.1 mM EDTA, 10 mM DTT, 0.01% CHAPS, 1% DMSO, and 0.1 mg/mL bovine serum albumin (BSA). Aliquots of test compound (23 nL) from a DMSO stock solution were transferred to the enzyme-containing wells using a pintool transfer station (Kalypsys Inc., San Diego, USA), and the plates were incubated for 15 min at room temperature. Each compound was added as a 12-point titration in duplicate. Substrate was dispensed ([…]) to give a final caged fluorescent peptide substrate (Ac-LEHD-AMC) concentration of […], and the initial reaction rate was monitored over 20 min at room temperature. Free AMC was measured by fluorescence detection (lex=340 nm, lem=450) with a ViewLux charge-coupled device-based imager (PerkinElmer, Waltham, USA). Percent inhibition was calculated from the median values of the uninhibited and the uncatalyzed controls, and IC50 values were determined by fitting the concentration-response data with a four-parameter Hill equation as previously described (http://www.ncgc.nih.gov/pub/openhts/curvefit/).
As to `CC(=O)N[C@@H](Cc1ccc(O)cc1)C(=O)N[C@H](C(=O)N[C@@H](C)C(=O)N[C@H](C#N)CC(=O)O)C(C)C`, the Potency was 2.51 nM (active).
Regarding `CC(C)(C)[C@H](NC(=O)c1cc(Cl)cc(Cl)c1)C(=O)N1CCC[C@H]1C(=O)N[C@H](C#N)CC(=O)O`, the Potency is 0.436 nM (active).
Regarding `CC(C)(C)[C@H](NC(=O)c1ccc(N)c(Cl)c1)C(=O)N1CCC[C@H]1C(=O)N[C@H](C#N)Cc1nn[nH]n1`, the Potency was 20.4 nM (active).
On the same count and under the same terms, then `COc1ccc(C(=O)N[C@H](C(=O)N2CCC[C@H]2C(=O)N[C@H](C#N)CC(=O)O)C(C)(C)C)cc1Cl`, with 0.439 nM (active).
Same read-out and setting: then `CC(C)(C)[C@H](NC(=O)c1ccc(C(F)(F)F)cc1)C(=O)N1CCC[C@H]1C(=O)N[C@H](C#N)CC(=O)O`, with 8.33 nM (active).
On to `Cc1ccccc1C(=O)N[C@H](C(=O)N1CCC[C@H]1C(=O)N[C@H](C#N)CC(=O)O)C(C)(C)C`, for which the Potency was 2.78 nM (active).
`CC(C)(C)[C@H](NC(=O)c1ccc(N)c(Cl)c1)C(=O)N1CCC[C@H]1C(=O)N[C@H](C#N)CC(=O)O`: the Potency is 0.316 nM (active).
Same read-out and setting: the figure for `CONC(=O)C[C@@H](C#N)NC(=O)[C@@H]1CCCN1C(=O)[C@@H](NC(=O)c1ccc(N)c(Cl)c1)C(C)(C)C` is 145 nM (active).
For `CC(=O)N[C@H](C(=O)N[C@@H](C)C(=O)N[C@H](C#N)CC(=O)O)C(C)C`, the outcome was inactive.
Regarding `CCOC(=O)C[C@@H](C#N)NC(=O)[C@@H]1CCCN1C(=O)[C@@H](NC(=O)c1ccc(N)c(Cl)c1)C(C)(C)C`, the Potency is 145 nM (active).
